For 40 compounds, Potency and activation (H2AX phosphorylation) results are on record in PubChem BioAssay (Tox21).

Inconclusive results are not listed. Entries that show only a call come without a potency. Values without a mark were called inactive. Active and inactive are the calls of the source. The call rests on the fitted dose curve; in most records, active means well fitted activation curve with a large enough effect in the signal ratio in the repeat runs (not every such curve was filed as active); inconclusive means weak or mixed curves; inactive means flat fitted curve, though single readings scatter; the % refers to the signal ratio.

The assay can be described thus: qHTS assay to identify small molecule agonists of H2AX (AID 1224845). To be noted: CHO-K1 phospho-H2AX Ser139 HTRF, 3 h; series mostly up to 154 µM. From the text: National Center for Advancing Translational Sciences [NCATS]
NIH Chemical Genomics Center [NCGC]
U.S. Environmental Protection Agency [EPA]
National Institutes of Environmental Health Sciences [NIEHS]
National Toxicology Program [NTP]
U.S. Food and Drug Administration [FDA]
HTRF phospho-H2AX (Ser139) assay (Cisbio Bioassays, US) enables the quantitative detection of the histone variant H2AX when phosphorylated on serine 139. When double-stranded DNA breaks, either by ionizing radiation or endogenous physiological processes, H2AX becomes phosphorylated at Ser139. This phospho-Ser139 serves as a sensitive biomarker for the detection of such breaks, localizing the site of DNA repair. So, HTRF phospho-H2AX Ser139 is a pertinent assay to study genome stability, the cell cycle, DNA repair, and it serves as a biomarker for cancer, and to understand aging. Wild type CHO-K1 cells were used to identify the inducers of Phospho-H2AX Ser 139 from the Tox21 10K compound collections.
Tox21 Assay Protocol Summary:
The CHO-K1 cells suspended in culture medium containing 10% FBS were dispensed at 1000 cells/ 3 ul/well in 1536-well white wall/solid bottom plates (Greiner Bio-One North America, NC) using a Multidrop Combi (Thermo Fisher Scientific Inc., Waltham, MA). After the assay plates were incubated at 37C overnight, 23 nl of compounds at 15 concentrations (from 5-48 columns) or positive control (from 1 to 4 columns) were transferred to the assay plates using a Pintool station (Wako, San Diego, CA) into each well resulting in a final DMSO concentration of 0.76%. After 3hr incubation at 37C, 1 uL/well Supplemented Lysis buffer (diluted 100 fold blocking reagent in lysis buffer) (HTRF Phospho-H2A.X (S139) Assay kit from Cisbio US Inc., Bedford, MA) was added using a Flying Reagent Dispenser (FRD) (Aurora Discovery, CA). After 10sec spin at 1000 rpm in a plate centrifuge, the assay plates were incubated at room temperature for 30 min. Then followed by the addition of 1 uL/well detection buffer (containing a mixture of two antibodies, one labeled with cryptate, Anti pH2AX (S139)-K and another labeled with d2, Anti H2AX-d2) using FRD. After incubation at room temperature for 24 hr, the time resolved fluorescence at excitation 320 nm and emissions at 665 nm and 620 nm was measured using an Envision plate reader (PerkinElmer, Waltham, MA).
`CC(=O)[O][Al][O]C(C)=O`: the Potency result was “inactive”. On the same count and under the same terms, to `O=C(O)C(S)C(S)C(=O)O` (stereo not given) belongs “inactive”. Still for that read-out and setting: to `Nc1cccc(S(=O)(=O)c2cccc(N)c2)c1` belongs “inactive”. Still for that read-out and setting: to `Cc1cccc(C)c1NC(=O)CN(CC(=O)O)CC(=O)O` belongs “inactive”; to `C=C1C(=C/C=C2\CCC[C@]3(C)[C@@H]([C@H](C)/C=C/[C@@H](O)C4CC4)CC[C@@H]23)C[C@@H](O)C[C@@H]1O`, “inactive”; to `CC1OC(=O)C(C)OC1=O` (stereo not given), “inactive”. Take `c1cc(CCCc2ccncc2)ccn1`: the Potency entry is “inactive”. As for `CCCCC(CC)COC(=O)CCCCCCCCC(=O)OCC(CC)CCCC` (stereo not given), the Potency entry was “inactive”. With `CCCCCCCCCCCCN1CCCCCC1=O`, the Potency entry was “inactive”. Take `COc1cc2nc(Cl)nc(N)c2cc1OC`: the Potency result is “inactive”. The same measure, in the same setting: to `O=C1OC(CN2CCOCC2)CN1/N=C/c1ccc([N+](=O)[O-])o1` (stereo not given) belongs “inactive”. As for `CN(C)c1ccc(/C=C/c2ccc([N+](=O)[O-])cc2)cc1`, the activation (H2AX phosphorylation) is -1.3% [at 14 µM]. Take `c1ccc(CNCCNCc2ccccc2)cc1`: the Potency result is “inactive”.

On to `COC(=O)C1=C(C)NC(COC(N)=O)=C(C(=O)OC(C)C)C1c1cccc(Cl)c1Cl` (stereo not given), for which the Potency result was “inactive”. On the same count and under the same terms, to `C[C@H](CCC(=O)O)[C@H]1CC[C@H]2[C@@H]3CC[C@@H]4C[C@H](O)CC[C@]4(C)[C@H]3C[C@H](O)[C@]12C` belongs “inactive”; to `O=S(c1cc(Cl)cc(Cl)c1O)c1cc(Cl)cc(Cl)c1O`, “inactive”.

Take `CCCCCCCC/C=C\CCCCCCCC(=O)OCC`: the Potency result was “inactive”. Same read-out and setting: to `NCc1ccccc1Sc1ccccc1CO` belongs “inactive”; to `OCCN1CCN(CCCN2c3ccccc3C=Cc3ccccc32)CC1`, “inactive”. Take `O=C(OCCCCCCOC(=O)c1ccccc1)c1ccccc1`: the Potency entry was “inactive”. On the same count and under the same terms, to `O=C1[C@H]2CCCC[C@H]2C(=O)N1CCCCN1CCN(c2nsc3ccccc23)CC1` belongs “inactive”; to `CCc1cc(C2=C(C(=O)O)N(c3ccccc3C(F)(F)F)S(=O)(=O)c3ccccc32)cc2c1OCO2`, “inactive”.

Consider `O=C(O)CNCC(=O)O`, for which the activation (H2AX phosphorylation) is 4.61% [at 14 µM]. In the case of `CN(C)CCN(Cc1ccccc1)c1ccccn1`, the Potency entry is “inactive”. For `NCC(=O)O`, the activation (H2AX phosphorylation) was 0.478% [at 31.6 µM]. As to `CCOC(=O)NCCOc1ccc(Oc2ccccc2)cc1`, the Potency result was “inactive”. Still for that read-out and setting: to `O=C1OC(=O)C2C3C=CC(C3)C12` (stereo not given) belongs “inactive”; to `COc1ccc(C)cc1[N+](=O)[O-]`, “inactive”. `CCN(CC)CCOC(=O)C(Cc1cccc2ccccc12)CC1CCCO1` (stereo not given): the Potency entry was “inactive”. On the same count and under the same terms, to `CCn1cc(C(=O)O)c(=O)c2cnc(N3CCNCC3)nc21` belongs “inactive”; to `CC(C)(C)Cl`, “inactive”. For the compound `C[C@H]1C[C@H]2[C@@H]3CCC4=CC(=O)C=C[C@]4(C)[C@@]3(Cl)[C@@H](O)C[C@]2(C)[C@@]1(O)C(=O)CO`, the Potency result was “inactive”. The same measure, in the same setting: to `CN(Cc1ccc(C(C)(C)C)cc1)Cc1cccc2ccccc12` belongs “inactive”.

Turning to `Nc1ccc(S(=O)(=O)Nc2ccccc2)cc1`, the Potency entry was “inactive”. Take `C=CCOc1ccccc1OCC(O)CNC(C)C` (stereo not given): the Potency result was “inactive”. Still for that read-out and setting: to `CCC(C)c1cc(C(C)(C)C)c(O)c(C(C)(C)C)c1` (stereo not given) belongs “inactive”. Still for that read-out and setting: to `C1CCCNCCC1` belongs “inactive”.

For the compound `O=C(Cl)c1cc(C(=O)Cl)cc(C(=O)Cl)c1`, the Potency result was “inactive”. Same read-out and setting: to `COC(=O)c1ccc(I)cc1S(=O)(=O)NC(=O)Nc1nc(C)nc(OC)n1` belongs “inactive”. For `O=C(O)C1(C(=O)Nc2ccc(Cl)cc2Cl)CC1`, the Potency result was “inactive”.
